The subject of the assay is HL-1. Nature of the assay: relative cell viability (CellTiter-Glo) vs DMSO control (% of DMSO control); higher = more viable cells. In a few lines: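 Viability of HL-1 mouse atrial cardiomyocytes was assessed by CellTiter-Glo luminescence and normalised to vehicle-treated control cells. Cells were plated in 384-well plates at 1000 cells per well with compounds at 40, 200, 1000 or 5000 nM in 0.01% DMSO, and one day later were placed at 1% O2 for 48 h, then reoxygenated for 24 h, or kept in normoxia for the same duration.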
In general terms: Cellular ATP, detected with luciferase, serves as a proxy for viable cell number.

The mark [1] stands for this setting: oxygen condition: hypoxia 48 h (1% O2) + reoxygenation 24 h, 40 nM.
Setting [2] is: oxygen condition: hypoxia 48 h (1% O2) + reoxygenation 24 h, 200 nM.
Where [3] appears, read: oxygen condition: hypoxia 48 h (1% O2) + reoxygenation 24 h, 1000 nM.
Setting [4] is: oxygen condition: hypoxia 48 h (1% O2) + reoxygenation 24 h, 5000 nM.
The mark [5] stands for this setting: oxygen condition: normoxia 72 h, 40 nM.
Setting [6] is: oxygen condition: normoxia 72 h, 200 nM.
Setting [7] is: oxygen condition: normoxia 72 h, 1000 nM.
Where [8] appears, read: oxygen condition: normoxia 72 h, 5000 nM.

The results in this text go back to the supplement of paper PMC8371130.

Structures are written as SMILES. Counter-ions that a name gives are not always drawn.

Regarding `Cl.N=C(N)NCCC[C@H](N)C(=O)O` [L-Arginine HCl], the relative cell viability came to 97.5 under setting [1]; 104 under setting [2]; 104 under setting [3]; 118 under setting [4]; 100 under setting [5]; 104 under setting [6]. Moreover, the relative cell viability by setting is: under setting [7], 108; under setting [8], 107.
Regarding `CCN(CC)CCNC(C(=O)OCCC(C)C)c1ccccc1` (stereo not drawn) [Camylofin Chlorhydrate], the relative cell viability under setting [1] was 108; the relative cell viability under setting [2] amounted to 103; the relative cell viability under setting [3] amounted to 106; the relative cell viability under setting [4] came out at 109; the relative cell viability under setting [5] was found to be 101; the relative cell viability under setting [6] came to 100. In addition, the relative cell viability came to 103 under setting [7] and 110 under setting [8].
As for `CN1CCC(OC(c2ccccc2)c2ccccc2)CC1` [Diphenylpyraline HCl], the relative cell viability under setting [1] amounted to 102; the relative cell viability under setting [2] was found to be 96.9; the relative cell viability under setting [3] came out at 99.3; the relative cell viability under setting [4] is 110; the relative cell viability under setting [5] is 96.9; the relative cell viability under setting [6] stood at 103. Also, the relative cell viability under setting [7] is 102 and the relative cell viability under setting [8] is 100.
As for `CCCNCC(O)COc1ccccc1C(=O)CCc1ccccc1` (stereo not drawn) [Propafenone], the relative cell viability reads like this: under setting [1], 97.1; under setting [2], 105; under setting [3], 108; under setting [4], 105; under setting [5], 107; under setting [6], 102. Moreover, the relative cell viability by setting is: under setting [7], 110; under setting [8], 103.
As to `CCOC(=O)OC(C)OC1=C(C(=O)Nc2ccccn2)N(C)S(=O)(=O)c2ccccc21` (stereo not drawn) [Ampiroxicam], the relative cell viability was determined as 110 under setting [1]; 102 under setting [2]; 104 under setting [3]; 121 under setting [4]; 101 under setting [5]; 101 under setting [6]. The relative cell viability is, setting by setting: under setting [7], 102; under setting [8], 120.
For `CCOc1nc2cccc(C(=O)OC(C)OC(=O)OC3CCCCC3)c2n1Cc1ccc(-c2ccccc2-c2nn[nH]n2)cc1` (stereo not drawn) [Candesartan cilexetil], the relative cell viability under setting [1] worked out at 106; the relative cell viability under setting [2] was 104; the relative cell viability under setting [3] is 97.6; the relative cell viability under setting [4] came out at 4.71; the relative cell viability under setting [5] came out at 98; the relative cell viability under setting [6] was 102. Besides, the relative cell viability was 101 under setting [7] and 4.11 under setting [8].
As to `CN1C(CCl)Nc2cc(Cl)c(S(N)(=O)=O)cc2S1(=O)=O` (stereo not drawn) [Methyclothiazide], the relative cell viability runs as follows: under setting [1], 106; under setting [2], 98.5; under setting [3], 105; under setting [4], 110; under setting [5], 108; under setting [6], 106. The relative cell viability is, setting by setting: under setting [7], 109; under setting [8], 115.
Consider `CNC(=O)c1cc(Oc2ccc(NC(=O)Nc3ccc(Cl)c(C(F)(F)F)c3)cc2)ccn1` [Sorafenib], for which the relative cell viability was determined as 104 under setting [1]; 105 under setting [2]; 116 under setting [3]; 114 under setting [4]; 109 under setting [5]; 101 under setting [6]. For the same compound, the relative cell viability reads like this: under setting [7], 118; under setting [8], 114.
`O=C(O)c1cn(C2CC2)c2cc(N3CCNCC3)c(F)cc2c1=O` [Ciprofloxacin]: the relative cell viability under setting [1] worked out at 107; the relative cell viability under setting [2] was 100; the relative cell viability under setting [3] was determined as 99.7; the relative cell viability under setting [4] is 121; the relative cell viability under setting [5] was found to be 97.4; the relative cell viability under setting [6] turned out to be 99.2. Besides, the relative cell viability under setting [7] amounted to 107 and the relative cell viability under setting [8] is 121.
With `CC[C@@]1(O)C(=O)OCc2c1cc1n(c2=O)Cc2cc3c(CN(C)C)c(O)ccc3nc2-1` [Topotecan HCl], the relative cell viability under setting [1] came to 58.6; the relative cell viability under setting [2] was found to be 37.4; the relative cell viability under setting [3] worked out at 19.8; the relative cell viability under setting [4] is 9.1; the relative cell viability under setting [5] amounted to 52.3; the relative cell viability under setting [6] worked out at 30.9. Besides, the relative cell viability is, setting by setting: under setting [7], 15.1; under setting [8], 6.41.
Consider `Nc1cc(C(Cl)=C(Cl)Cl)c(S(N)(=O)=O)cc1S(N)(=O)=O` [Clorsulon], for which the relative cell viability was 109 under setting [1]; 105 under setting [2]; 107 under setting [3]; 113 under setting [4]; 110 under setting [5]; 115 under setting [6]. Besides, the relative cell viability by setting is: under setting [7], 116; under setting [8], 110.
With `OC1(c2ccc(Cl)c(C(F)(F)F)c2)CCN(CCCC(c2ccc(F)cc2)c2ccc(F)cc2)CC1` [Penfluridol], the relative cell viability under setting [1] came to 96.8; the relative cell viability under setting [2] amounted to 107; the relative cell viability under setting [3] was 96.7; the relative cell viability under setting [4] is 116; the relative cell viability under setting [5] was determined as 97.8; the relative cell viability under setting [6] was found to be 100. Besides, the relative cell viability reads like this: under setting [7], 104; under setting [8], 120.
Take `C[N+]1(C)CCC(=C(c2ccccc2)c2ccccc2)CC1` [Diphemanil methylsulfate]: the relative cell viability runs as follows: under setting [1], 104; under setting [2], 100; under setting [3], 104; under setting [4], 104; under setting [5], 102; under setting [6], 104. Also, the relative cell viability is, setting by setting: under setting [7], 106; under setting [8], 100.
On to `COc1ccc(CN(CCN(C)C)c2ccccn2)cc1` [Pyrilamine Maleate], for which the relative cell viability by setting is: under setting [1], 102; under setting [2], 99.1; under setting [3], 101; under setting [4], 112; under setting [5], 99.5; under setting [6], 106. For the same compound, the relative cell viability came to 99.9 under setting [7] and 124 under setting [8].
As to `Cc1nccn1CC1CCc2c(c3ccccc3n2C)C1=O` (stereo not drawn) [Ondansetron], the relative cell viability under setting [1] came out at 99.4; the relative cell viability under setting [2] was 103; the relative cell viability under setting [3] was 102; the relative cell viability under setting [4] was found to be 109; the relative cell viability under setting [5] stood at 102; the relative cell viability under setting [6] stood at 99.7. Further, the relative cell viability is, setting by setting: under setting [7], 101; under setting [8], 107.
As for `Cc1cnc(C(=O)O)c[n+]1[O-]` [Acipimox], the relative cell viability by setting is: under setting [1], 105; under setting [2], 104; under setting [3], 109; under setting [4], 116; under setting [5], 101; under setting [6], 104. Further, the relative cell viability is, setting by setting: under setting [7], 107; under setting [8], 108.
